High-throughput results deposited in PubChem BioAssay by several laboratories.
Shn3 inh set2: inhibitors of Schnurri-3 3'UTR reporter in osteoblasts. Clone20 osteoblast Shn3 3'UTR firefly luciferase, 24 h. inhibition, % at 12.5 µM. 360,000 tested, 0.52% active;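 active means mean inhibition of at least 75% with every replicate also reaching 75%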
KKLEB tox: reduces viability of KKLEB cystic fibrosis airway cells; KKLEB CF airway cells viability, ATPlite luminescence, overnight; active compounds read low; cells stimulated with P. aeruginosa culture filtrate; activity change (cytotoxicity), % at 5 µM; 360,000 tested, 0.36% active; AID 602141;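 active means corrected activity change at or below -50% at 5 µM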
MITF TRPM1 inh: MITF TRPM1 promoter inhibition in SK-MEL-5 cells; SK-MEL-5 TRPM1 promoter luciferase, 24 h; inhibition, % at 12.5 µM; 330,000 tested, 0.83% active; AID 488899;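 active means mean inhibition across replicates of 60% or more, whatever share of single replicates reaches that level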
CF NFkB inh: cystic fibrosis NF-kB activation inhibition; KKLEB NF-kB-GFP reporter, PAF-induced, GFP fluorescence overnight; inhibition, % at 5 µM; 360,000 tested, 0.86% active; AID 588850;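 active means at least 50% inhibition at 5 µM, scaled per plate between neutral and stimulator controls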;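 further: PAF is a Pseudomonas aeruginosa culture filtrate used as stimulus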
Peg3 promoter: reduces Peg3 promoter-driven luciferase expression in HeLa. HeLa PEG-Prom luciferase reporter, luminescence, overnight. inhibition, % at 20 µM. 360,000 tested, 1.7% active;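 active means inhibition of at least 50% at 20 µM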
HIF-2a inh: inhibitors of HIF-2a; 786-0 RCC cells HIF-2a reporter, luciferase luminescence, overnight; inhibition, % at 18.8 µM; 360,000 tested, 0.72% active;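 active means inhibition of the luminescence signal of 40% or more relative to plate controls, in a single-dose primary screen at 18.75 µM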
A number is an active result; - = inactive; ? = inconclusive; . = no result given. A selection: hits, their analogues and other compounds. The true share with any hit is near 2.8%.

SMILES	Shn3 inh set2	KKLEB tox	MITF TRPM1 inh	CF NFkB inh	Peg3 promoter	HIF-2a inh
COc1ccc(-c2cnc3c(NC=O)cc(-c4ccc(F)cc4)cn23)cc1OC	-	-52.2	.	65.8	-	-
O=C(Nc1ccc(F)cc1)c1cc(-c2ccncc2)nc2c(Cl)cccc12	-	-	-	-	-	-
CCC(=O)Nc1cc2nn(-c3ccc(C)cc3)nc2cc1C	-	-	-	-	62	-
COC(=O)c1ccc(-c2nc3cc(Cl)c(N)cc3s2)cc1	-	-53	-	-	-	-
COC(=O)C(=O)C/C(=N/Nc1ncnc2ccccc12)c1ccc(Cl)cc1	-	-	-	-	-	-
CCOC(=O)c1cn(CC(=O)Nc2cccc(Cl)c2C)nn1	95	-	-	-	-	-
CCCCCCCCCCCCCCCCn1cc[n+](C)c1	-	-94.2	70.0	83.7	108.4	81.8
COc1ccc(/C=C2\Sc3ccc(C(=O)NC4CC4)cc3N(C)C2=O)cc1OC	-	-	-	-	-	-
CC1=C/C(=N\NC(=S)Nc2cccnc2)CC(C)(C)C1	-	-	62	-	-	-
Oc1ccc(CNc2ccccc2F)c2cccnc12	-	-	65	-	-	-
COc1ccc(NS(=O)(=O)NC(=O)c2c[nH]c3ccccc23)cc1	-	-	-	-	-	-
O=C(c1ccc(-c2ccc([N+](=O)[O-])cc2)o1)N1CCCCCCC1	-	-	-	-	105.4	-
CN1C(=O)/C(=C\c2ccccc2F)Sc2ccc(C(=O)NC3CCN(Cc4ccccc4)CC3)cc21	-	-	-	-	58	-
CS(=O)(=O)N(CCC#N)Cc1ccc(/C=C2\C(=O)Nc3ccccc32)o1	-	-	-	50	-	-
CCOc1ccc(/C=C2\SC(=S)N(CCC(=O)O)C2=O)cc1	-	-	85	-	-	91
CC(C)CN1C(=S)SC(C)(C)C1n1oc(=O)n(-c2ccc(Cl)cc2)c1=O (stereo not drawn)	-	-56	-	65	67	-
COc1ccccc1Cc1c(C(C)(C)C)nc2c3ccccc3ccn12	-	-	.	-	-	-
N=c1n(CC(=O)c2ccc([N+](=O)[O-])cc2)c2ccccc2n1Cc1ccccc1Cl	-	-	79.1	-	85.0	-
NC(Cc1ccccc1)c1csc(Nc2ccc(C(=O)c3ccccc3)cc2)n1 (stereo not drawn)	-	-	.	-	66	-
CN1/C(=C\C=O)C(C)(C)c2ccccc21	-	-	-	-	-	-
CCCC(=O)NC(c1cccs1)c1cc(Cl)c2cccnc2c1O (stereo not drawn)	-	-	-	-	-	-
CCOc1cc(CNC2CCCC2)cc(Cl)c1OCc1ccccc1	-	-	-	-	57	-
C/C(=C\c1ccc(C(=O)O)cc1)c1ccc2c(c1)C(C)(C)CCC2(C)C	-	-	-	91	-	-
Cc1noc2ncnc(N3CCCC3)c12	-	-	-	-	-	-
COc1ccc(-n2nc3cc(C)c(NC(=S)NC(=O)c4ccccc4C)cc3n2)cc1	-	-59	-	55	-	-
SMILES	Shn3 inh set2	KKLEB tox	MITF TRPM1 inh	CF NFkB inh	Peg3 promoter	HIF-2a inh
Cc1cccnc1CCNC(=O)c1ccc(OC2CCN(Cc3ccccn3)CC2)cc1	-	-	-	-	72	-
CCCCNc1c(-c2ccc(OC)c(SC(C)CC)c2)nc2ccc(Cl)cn12 (stereo not drawn)	-	-	-	-	-	-
COc1ccc(OC(=O)N2C/C(=C/c3ccccc3)C(=O)/C(=C\c3ccccc3)C2)cc1	-	-	86	64	105	59
CC1CN(N=Cc2ccc([N+](=O)[O-])o2)C(=N)O1 (stereo not drawn)	-	-	-	-	-	-
CCCCCc1cc(=O)oc2c(C(CCN3CCCCC3)c3cc(OC)c(OC)c(OC)c3)c(OC)cc(OC)c12 (stereo not drawn)	-	-	89	-	90	-
COc1ccc(NC(=S)N(CCN(C)C)C(C)c2ccncc2)cc1Cl (stereo not drawn)	-	-	-	-	54.3	-
CSc1cccc(NC(=S)N(CCCN2CCCC2)Cc2cccn2Cc2ccc(Cl)cc2)c1	-	-	?	-	108	-
COc1ccc(S(N)(=O)=O)cc1C(=O)OCC(=O)N1CC(=O)Nc2ccccc21	-	-	-	-	-	-
COCCNc1nc(Oc2ccc(NC(C)=O)cc2)c2sc(-c3ccccc3)cc2n1	-	-	.	-	-	-
COc1cc(CN2CCc3ccccc3C2)cc([N+](=O)[O-])c1O	-	-	-	-	-	-
CN(CC(=O)Nc1ccccc1Cl)CC(=O)Nc1sc2c(c1C(N)=O)CCC2	-	-	-	-	-	-
CCOC(=O)CCc1nc2ccccc2[nH]1	-	-	-	-	-	-
O=[N+]([O-])c1ccc(N/N=C/c2sc(N3CCOCC3)nc2-c2ccccc2)c(S(=O)(=O)Nc2ccc(Cl)cc2)c1	91	-	72	-	54	-
C#CCOCCOCCOCCNc1nc(N2CCN(C(=O)[C@H](CC(N)=O)n3cc(C(N)[C@H](C)CC)nn3)CC2)nc(N2CCN(C(=O)[C@H](CC(N)=O)n3cc(C(N)[C@@H](C)CC)nn3)CC2)n1 (stereo partly drawn)	-	-	-	-	-	-
COc1ccc(CC(N)c2csc(Nc3ccc(C(=O)c4ccccc4)cc3)n2)cc1 (stereo not drawn)	-	-	.	-	66	-
CCc1ccc([C@@H]2C[C@H]3[C@@H](CN2S(=O)(=O)c2ccc(C)cc2)C(=O)C[C@@H](c2ccc(Cl)cc2)N3S(=O)(=O)c2ccccc2C)cc1	-	-	.	-	-	-
COc1ccc(OC)c(NC(=O)CCN2C(=O)c3cccc([N+](=O)[O-])c3C2=O)c1	-	-	-	-	-	-
CC(C)CC[n+]1ccccc1/C=C/c1ccc(N(C)C)cc1	-	-	73	-	-	-
COCCCn1c(O)c(/C=C2\N=C(C#N)C(=Nc3ccc(C)cc3)O2)sc1=S	.	-	-	-	-	-
O=C(NNC(=O)c1ccncc1)Nc1cc(Cl)ccc1Cl	-	-	-	-	-	-
COc1ccc(/C=C/C(=O)Oc2ccc(/C=N/NC(=O)c3ccccc3)cc2)cc1OC	-	-68	-	52	-	-
O=C(Nc1nc(-c2ccccc2)cs1)c1ccccc1NS(=O)(=O)c1ccc(F)cc1	-	-	69.5	-	-	-
CCCCc1nc(SCC(=O)N2CCOCC2)c2c(=O)n(C)c(=O)n(C)c2n1	-	-	-	-	-	-
CCCCCCSc1ccc(-c2nc3ccc(C)cn3c2NCc2ccccc2)cc1OC	-	-	-	-	-	-
COc1ccc(Nc2cc(C)nc3ccc(C)cc23)cc1	-	-	.	-	-	-
COC1=C(Nc2ccccc2)C(=O)c2ccccc2C1=O	-	-	-	50	-	-
Nc1nc(CCl)nc(N(c2ccccc2)c2ccccc2)n1	-	-73	.	70	-	-
CSc1ccc(CN2CCC(n3nccc3NC(=O)C3CCOC3)CC2)cc1 (stereo not drawn)	-	-	-	-	-	-
